An excerpt weighted towards active compounds, which were near 5.8% of everything screened.
12-LOX inh – Primary qHTS assay for inhibitors of human arachidonate 12S-lipoxygenase (ALOX12): Round 2. Polyunsaturated fatty acid lipoxygenase ALOX12 (Homo sapiens), P18054. purified 12hLO, xylenol orange hydroperoxide absorbance. Potency, µM (series often up to 108 µM), for inactives: at the highest dose activity change, negative = inhibition, usual class: inhibitors. hit rate 1.1% among 580,000. AID 1671190, 2021; further: on the % scale 0 is the no-effect control and ±100 the full control effect
Target sequence (P18054 whole entry, looked up): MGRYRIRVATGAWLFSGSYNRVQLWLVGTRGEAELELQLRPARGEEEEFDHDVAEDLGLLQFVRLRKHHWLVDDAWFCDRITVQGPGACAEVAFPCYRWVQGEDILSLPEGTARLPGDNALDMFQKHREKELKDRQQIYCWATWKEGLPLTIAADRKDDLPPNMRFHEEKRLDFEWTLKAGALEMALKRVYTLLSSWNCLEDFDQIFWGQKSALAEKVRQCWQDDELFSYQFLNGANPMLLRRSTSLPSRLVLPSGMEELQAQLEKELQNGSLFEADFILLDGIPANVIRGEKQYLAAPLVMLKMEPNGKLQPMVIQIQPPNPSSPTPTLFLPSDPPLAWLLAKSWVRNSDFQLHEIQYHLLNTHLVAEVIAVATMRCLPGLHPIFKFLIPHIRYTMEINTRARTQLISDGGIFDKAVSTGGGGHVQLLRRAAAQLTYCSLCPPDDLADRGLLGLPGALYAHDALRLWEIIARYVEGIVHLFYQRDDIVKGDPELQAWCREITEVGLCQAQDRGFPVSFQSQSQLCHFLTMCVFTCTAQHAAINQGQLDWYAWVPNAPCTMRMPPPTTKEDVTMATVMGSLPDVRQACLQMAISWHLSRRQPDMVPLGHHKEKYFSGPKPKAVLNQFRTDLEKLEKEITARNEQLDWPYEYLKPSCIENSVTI
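Hydroperoxide product was detected by ferrous iron/xylenol orange as the 573 to 405 nm absorbance ratio. Arachidonic acid at 40 uM (final) was turned over for 30 min at room temperature by 150 nM human 12hLO, pH 7.0 Hepes buffer, after 15 min compound preincubation.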
KB-V1 MDR tox – qHTS assay for MDR1-selective chemotherapeutics: Primary screen using the drug-selected MDR subline cells KB-V1; AID 1347076, 2019; Potency, µM (top dose mostly 46.1 µM), actives largely listed as cytotoxic; hit rate 3.4% among 400,000; KB-V1 MDR cells viability, CellTiter-Glo, 72 h; further: on the % scale 0 is the no-effect control and ±100 the full control effect; nearly all actives have a fitted effect of over 60% in size
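KB-V1 MDR subline cells in DMEM (phenol-red free, 10% FBS) exposed to compounds in qHTS concentration series for 72 h at 37 degrees C. Viability read by CellTiter-Glo luminescence; concentration-effect curves fitted after normalization and correction.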
KB-3-1 cytotox – qHTS assay for MDR1-selective chemotherapeutics: Primary screen using the parental adenocarcinoma cell KB-3-1; hit rate 1.4% among 400,000; AID 1347075, 2019; KB-3-1 viability, CellTiter-Glo ATP luminescence, 72 h; Potency, µM (doses to about 46.1 µM), hits mostly cytotoxic; further: on the % scale 0 is the no-effect control and ±100 the full control effect; nearly all actives have a fitted effect of over 60% in size
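KB-3-1 parental drug-naive adenocarcinoma cells in DMEM/10% FBS, incubated 72 h at 37 C with pin-transferred compounds across a concentration series. Viability by CellTiter-Glo luminescence; concentration-response curves fitted after normalization.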
PINK1 expr mod – A Quantitative High throughput Screen to Identify Chemical Modulators of PINK1 Expression; PINK1 immunofluorescence, high-content cytometry, 24 h; Potency, µM (doses to about 76.6 µM), for inactives: at the highest dose activation (PINK1 increase), actives largely listed as activators; hit rate 0.2% among 410,000; AID 624263, 2012; active means well fitted activation curve with a large enough effect; inconclusive means small, poorly fitted or top-dose-only effect; cell line not stated here; further: % of control where 0% means no effect; nearly all actives have a fitted effect of over 65% in size
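Compound titrations (5 concentrations, 24 h) on a stable cell line; DMSO and CCCP controls. Endpoint: fixed-cell PINK1 immunofluorescence with mitochondrial, cell and nuclear markers, scanned by microplate cytometer.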
SW480 rerep – A quantitative high throughput screen for small molecules that induce DNA re-replication in SW480 colon adenocarcinoma cells | AID 624297, 2012 | Potency, µM (series often up to 46.1 µM), inactives show top-dose re-replication activation, usual class: activators | hit rate 1.8% among 340,000 | SW480 DNA re-replication, Hoechst DNA content imaging, 48 h; further: % of control where 0% means no effect; nearly all actives have a fitted effect of over 55% in size
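Treated cells incubate 48 hr (37 C, 5% CO2), are stained 40 min with Hoechst, and nuclear fluorescence is enumerated; a rise in nuclei with high DNA signal marks re-replication.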
MCF10A rerep – A quantitative high throughput screen for small molecules that induce DNA re-replication in MCF 10a normal breast cells; MCF 10A DNA re-replication, Hoechst nuclear intensity, 48 h; Potency, µM (highest dose often 46.1 µM), for inactives: top-dose activity, positive = re-replication, usual class: activators; hit rate 2.9% among 350,000; AID 624296, 2012; further: % of control where 0% means no effect; nearly all actives have a fitted effect of over 50% in size
An asterisk follows results filed as active; i = inactive; ? = inconclusive; · = no result shown; ! = not active in a repeat; [ ] = another dose, or the depositor's remark. Unless noted, the call rests on the fitted dose curve; in most records, active means well fitted curve in the direction sought with a large enough effect; inconclusive means small, poorly fitted or top-dose-only effect, or another doubt; inactive means no such curve, though single readings can be large; an effect the other way counts as inactive or inconclusive. Potency means the concentration at half of the fitted maximal effect.

SMILES	12-LOX inh	KB-V1 MDR tox	KB-3-1 cytotox	PINK1 expr mod	SW480 rerep	MCF10A rerep
Cc1cccc(-c2nc(CSc3nc(C)c(CCO)c(=O)[nH]3)c(C)o2)c1	27.9%	·	·	·	·	·
COCCN1C(=O)/C(=C/c2ccc(N3CCCC3)cc2C)SC1=S	-7.0%	i	i	22.4µM*	-9.5%	-5.4%
O=C(Nc1nc(-c2ccc3ccccc3c2)cs1)C1CCN(S(=O)(=O)c2cccs2)CC1	?	2.59µM*	4.61µM*	-1.3%	-137.3%	-43.4%
Cc1ccc2c(c1)C(=O)N1[C@H]3c4cc(C)ccc4OC[C@@H]3[C@H](c3ccccc3)[C@]1(C)C(=O)N2	-18.1%	?	?	7.2%	?	5.8µM*
Cc1ccc(S(=O)(=O)c2c(C)c(C)n(Cc3ccco3)c2N)cc1	44.7µM*	·	·	·	·	·
COc1cc(CCC(=O)N(CC#N)C2CC2)cc(OC)c1	-6.3%	·	·	·	·	·
COc1cc(CCNC2=CC(=O)c3ncccc3C2=O)ccc1O	-24.8%	7.31µM*	5.8µM*	-4.3%	14.6µM*	?
CC(=O)NC(c1ccco1)c1cc(Cl)c2cccnc2c1O (stereo unspecified)	?	i	i	4.1%	·	·
CCOC(=O)C(NC(=O)c1nccc2ccccc12)C(=O)OCC	13.2%	·	·	·	·	·
O=C1CCCc2c1cc(C(=O)NC1CCCCC1)c(=O)n2-c1ccc(C(F)(F)F)cc1	-21.0%	·	·	·	·	·
COCCn1cnc2c1c(=O)n(CC(=O)Nc1ccc(F)c(F)c1)c(=O)n2CC(C)C	3.5%	·	·	·	·	·
O=C(CCCN1C(=O)C(c2ccccc2)Oc2cccnc21)NC1CCCCC1 (stereo unspecified)	23.8%	·	·	·	·	·
Cc1ccccc1CS(=O)Cc1ccc(F)cc1 (stereo unspecified)	10.1%	·	·	·	·	·
CCOc1ccc(NC(=O)N(CCC(C)C)C2CCN(C(C)=O)CC2)cc1	25.7%	18.4µM*	i	-1.7%[38.3 µM]	-1.6%	-11.1%
COc1cc(OC)c(C(=O)OCC(=O)NC23CC4CC(CC(C4)C2)C3)cc1OC	16.4%	8.2µM*	i	10.4%	-5.3%	17.3%
CCn1c2ccccc2c2cc(NC(=O)c3coc(=O)c(Br)c3)ccc21	-7.5%	·	·	·	·	·
O=c1c2c([N+](=O)[O-])cc([N+](=O)[O-])cc2sn1Cc1ccccc1	0.794µM*	?	?	-0.7%	?	?
COc1ccc(Cc2c(-c3cccc(Cl)c3)nc3ccc(C)cn23)c(C)c1	10µM*	i	?	29.6%	·	·
CSc1nc(Nc2ccc(Cl)cc2)c(C#N)c(=O)[nH]1	6.31µM*	5.17µM*	5.17µM*	-0.9%	-1.7%	15.1%
O=C(Nc1ccc(CCO)cc1)c1cc2ccccc2oc1=O	-11.1%	·	·	·	·	·
O=C(O)Cn1cc2c(n1)CCCC2	20µM*	i	i	-2.5%	2.4%	-3.2%
CC(C)c1ccc(Nc2nc3ccc(C(=O)c4ccccc4)cc3n3cnnc23)cc1	-15.7%	?	i	12.3%	·	·
C=C(CC)C(=O)c1ccc(OCC(=O)O)c(Cl)c1Cl	11.9%	i	i	0.8%	?	18.8µM*!
CCc1cccc(CC)c1NC(=O)C1SC(=Nc2ccccc2C)C(c2nc3ccccc3s2)=C1N (stereo unspecified)	0.0%	i	?	-0.4%	8.2µM*	?
COc1ccc(Nc2cc(C)nc3ccc(OC)cc23)cc1	0.0%	?	i	3.2%	17.5%	22.8%
SMILES	12-LOX inh	KB-V1 MDR tox	KB-3-1 cytotox	PINK1 expr mod	SW480 rerep	MCF10A rerep
Cc1ccc(SCCNC(=S)Nc2ccc(F)cc2)cc1	50.1µM*	·	·	·	·	·
CCOc1ccc(NC(=S)NCCCn2ccnc2)cc1	6.9%	i	i	4.9%	-0.8%	0.1%
CCCNC(=O)C(C)NC(=O)c1ccc2ccccc2n1 (stereo unspecified)	-19.1%	·	·	·	·	·
O=C(CCCN=C1NS(=O)(=O)c2ccccc21)OCC(=O)c1ccc(F)cc1	-10.0%	?	i	-3.4%	-35.3%	0.2%
COc1ccc(CC(=O)N(Cc2cccs2)C2CCS(=O)(=O)C2)cc1 (stereo unspecified)	-19.2%	·	·	·	·	·
Cc1nnc(SCCn2c(N3CCCC(C)C3)nc3c2c(=O)n(C)c(=O)n3C)s1 (stereo unspecified)	5.0%	i	i	-1.4%	-14.6%	-2.2%
CCOCCn1ccc2c(OCC(=O)Nc3cc(OC)ccc3OC)cccc2c1=O	-7.4%	16.4µM*	i	1.4%	?	?
CCOc1ccc2cc(/C=C/C(=O)c3ccco3)c(Cl)nc2c1	-19.7%	?	?	0.9%	16.4µM*	5.8µM*
COc1ccc(Nc2ncnc3onc(-c4ccc(Cl)cc4)c23)cc1Cl	-5.5%	i	10.3µM*	7.1%	·	·
COc1ccc(Cc2nnc(SCC(=O)Nc3ccc(F)cc3)n2C)cc1	1.7%	·	·	·	·	·
CS(=O)(=O)N(CC(=O)N/N=C/c1cccc2c1OCCO2)c1ccccc1Br	6.6%	i	i	1.3%	-6.6%	-8.7%
CCN(CC)C(c1ccc(F)cc1)c1nnnn1C1CCCCC1 (stereo unspecified)	-6.0%	i	i	·	-13.5%	1.5%
CCCCN1C(=O)C(O)=C(C(C)=O)C1c1ccccc1 (stereo unspecified)	·	i	i	2.4%	-3.3%	-4.3%
O=c1[nH]c(/C=C/c2ccccc2Cl)nc2ccccc12	?	i	?	6.8%	18.4µM*	15.6%
COc1cc(C(=O)Nc2ccc3c(c2)N(C(=O)CCN(C)C)c2ccccc2CC3)cc(OC)c1OC	-0.2%	?	i	5.0%	?	13µM*
Brc1ccc(-c2nc3ccc(Br)cn3c2Cc2ccccc2)cc1	?	i	?	1.2%	·	·
O=C(Cc1ccccc1)Nc1nccs1	0.0%	i	i	4.4%	-6.0%	-0.7%
C=CCC[C@@H](Cc1ccc(F)cc1)C(=O)OC[C@@H]1CCCN1C(=O)[C@@H](CC=C)CC(=O)N[C@@H](CO)Cc1ccccc1	?	i	16.4µM*	10.4%	9.6%	17.7%
CN(C)[S+](=O)([O-])c1ccc2c(c1)OCCN(Cc1cccc(Cl)c1)C2	-26.0%[176 µM]	·	·	·	·	·
COc1ccc(C)cc1-n1nnnc1SCc1noc(CC(C)C)n1	-18.8%	·	·	·	·	·
COc1cc(OC)cc(C(=O)N=c2sc3ccccc3n2C)c1	0.0%	i	i	13.1%	-37.5%	?
Cc1ccc(Cc2c(-c3cccc(Br)c3)nc3ccc(Br)cn23)cc1	25.1µM*	i	i	2.6%	·	·

Compound activity deposited in PubChem by National Center for Advancing Translational Sciences (NCATS).
